Source: PubChem BioAssay (National Center for Advancing Translational Sciences (NCATS))
Most compounds without a hit are left out; they make up all but 21% or so of the library.
Cycloheximide cs: counter-screen for Shiga toxin inhibitors: cycloheximide protein synthesis inhibition | cell reporter, cycloheximide protein synthesis inhibition counterscreen | max response, % | actives 12% (n = 300,000) | AID 2314; in the data active = max response mostly above about 13%, no sharp cut-off; inactive = mostly below about 14%; note: read at 38.3 µM for the half of the compounds with a filed dose; 0% is about no effect
Sm TGR block: inhibitors of Schistosoma mansoni thioredoxin glutathione reductase; Q962Y6; purified TGR, DTNB reduction, TNB absorbance 405 nm; Potency, µM (top dose mostly 114 µM), inactives show at the top dose activity change, negative = inhibition, usual class: inhibitors; actives 3% (n = 360,000); note: potency is the fitted concentration of half-maximal effect; % is set by controls: 0 for no effect and ±100 for the full control effect; nearly all actives have a fitted effect of over 60% in size
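First, TGR (20 nM dispensed) and NADPH were mixed with compound. Second, a 15 min room-temperature incubation followed. Third, further NADPH and then DTNB were added to start the reaction. Finally, TNB absorbance was monitored kinetically.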
NS1 function inh: blocks influenza NS1 protein function; AID 2326; Potency, µM (highest dose often 46.1 µM), without a hit: at the top dose activity, positive = more growth; actives 0.4% (n = 270,000); calls by dose curve; note: potency is the fitted concentration of half-maximal effect; actives are rising curves; nearly all actives have a fitted effect of over 50% in size
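S. cerevisiae expressing influenza A NS1, grown in glucose, washed, then diluted 1:100 into pH 6.0 -URA galactose medium with 23 nl compound. Growth recovery read as OD600; NS1-free strain serves as control.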
Pf growth 96h: P. falciparum growth inhibition at 96 hours; P. falciparum luciferase reporter growth, 96 h; Potency, µM (doses to about 28.7 µM), inactives show top-dose activity change, negative = inhibition, hits mostly inhibitors; actives 6.9% (n = 320,000); note: potency is the fitted concentration of half-maximal effect; % is set by controls: 0 for no effect and ±100 for the full control effect
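Erythrocytes infected with luciferase-expressing P. falciparum were dispensed at 2% hematocrit and 0.05% parasitemia (final), then incubated with compounds 96 hours at 37 C in 5% CO2. Luminescence after detection reagent addition reported growth.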
Shiga inhibitor: Shiga toxin inhibition; Vero cells, Shiga toxin protein synthesis inhibition reporter; inhibition, % at 38.7 µM; actives 9.2% (n = 290,000); in the data active = inhibition mostly above about 28%, no sharp cut-off; inactive = mostly below about 43%; note: 0% is about no effect
Pf growth 48h: P. falciparum growth inhibition at 48 hours (one generation) | P. falciparum luciferase growth in erythrocytes, 48 h | actives 5.9% (n = 310,000) | Potency, µM (highest dose often 28.7 µM), for inactives: at the top dose activity change, negative = inhibition, usual class: inhibitors; note: potency is the fitted concentration of half-maximal effect; % is set by controls: 0 for no effect and ±100 for the full control effect
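Parasite viability was followed by luminescence of a genomically integrated firefly luciferase. Cultures held 0.1% parasitemia at 2% hematocrit (final), incubated under 5% CO2 at 37 C.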
Numbers without * were called inactive; ? = inconclusive; . = no result given; + = active, no number; [ ] = another dose, or the depositor's remark. Unless noted, calls come from the whole dose curve; as a rule, active = well fitted curve in the direction sought with a large enough effect; inconclusive = small, poorly fitted or top-dose-only effect, or another doubt; inactive = no such curve, though single readings can be large; an effect the other way counts as inactive or inconclusive.

SMILES	Cycloheximide cs	Sm TGR block	NS1 function inh	Pf growth 96h	Shiga inhibitor	Pf growth 48h
O=C(CSc1nnc2ccccn12)c1ccc(Cl)cc1	45*	-16%	.	-18%	124*	23%
O=C(NCc1ccco1)/C(=C\c1cccs1)NC(=O)c1ccco1	-2	-7%	.	4.1µM*	5	35%
Cc1oc(/N=C/c2ccccc2O)c(C#N)c1C	7	-22%	6%	22%	-13	31%
O=C(CCCN1C(=O)/C(=C\c2cccs2)SC1=S)NNC(=O)c1cccnc1	12	-9%	.	65%	-1	-28%
CC(C)CC(=O)Nc1ccc(C(=O)COC(=O)CN2C(=O)NC3(CCCCC3C)C2=O)cc1 (configuration not stated)	.	-4%	.	13%	.	?
CCCCn1c2c(c(=N)c3ccccc31)CCC2	0	6%	-8%	?	18	0.41µM*
O=[N+]([O-])c1cccnc1N1CCC(c2cc(-c3ccc(Cl)cc3Cl)n[nH]2)CC1	-2	-8%	18%	.	-9	?
c1ccc(OCc2noc(CN3CC[C@@H]4CCCC[C@H]4C3)n2)cc1	-3	6%[57.1 µM]	-10%	13µM*	-4	18%
CCCc1cc(C(=O)NC2CCCN(Cc3ccccc3F)C2)no1 (configuration not stated)	-2	-4%	-5%	10µM*	-4	-15%
O=C(Nc1ccccc1)Nc1nncs1	-4	8%	-7%	-14%	-5	20%
O=C(Nc1ccc(F)c(Cl)c1)C1Cc2ccccc2CN1S(=O)(=O)c1ccc(F)cc1 (configuration not stated)	.	1%	.	.	.	.
CC#CC(=O)N1CCC(C(=O)Nc2ccc(Oc3ccccc3)nc2)CC1	34*	1%	-3%	?	87*	-7%
O=C(CN1CCCCCC1)Nc1ccc(Br)cn1	15*	?	?	94%	26	-9%
CCCS(=O)(=O)c1nc(S(=O)(=O)c2ccc(C)cc2)c(N2CCC(C(N)=O)CC2)s1	2	45µM*	-11%	10µM*	-8	-7%
CC/C(=N\NC(=O)c1ccccc1Cl)c1c(O)n(C2CCCCC2)c(=O)[nH]c1=O	14*	-31%	-32%	?	12	11%
CCc1ccc(/C=N/N2CCN(c3ccccn3)CC2)cc1	37*	0%	12%	42%	68*	139%
O=C(CN1CCN(Cc2ccccc2Cl)C1=O)NCc1ccco1	-2	?	0%	3.3µM*	-16	6%
N[C@@]1(C(=O)O)CCC[C@@H]1C(=O)O	.	.	-1%	.	.	.
c1ccc(CSc2nnc(-c3cccs3)n2Cc2ccco2)cc1	2	-15%	-64%	-20%	25	?
CC1(C)CC(=O)c2cnc(NC3CC3)nc2C1	-2	.	3%	?	49	7%
COc1cc(/C=C/CN2CCC(CO)(CC3CCCCO3)CC2)ccc1O (configuration not stated)	0	13µM*	4%	0%	-11	-5%
Cc1cc(N2CCN(C)CC2)nc2ccc(NC(=O)Nc3ccc(Cl)cc3)cc12	.	4%	.	.	.	.
CCOC(=O)C1=C(C)NC(=O)NC1c1cccc(OC)c1OCc1ccccc1Cl (configuration not stated)	-2	13%	9%	5%	-8	.
c1ccc(Cn2ncc3c(N4CCN(C(c5ccccc5)c5ccccc5)CC4)ncnc32)cc1	0	45µM*	20%	6%	.	?
COc1ccc(OC)c(NC(=O)c2ccc3c(c2)c(C)c(C)n3Cc2ccc(F)cc2)c1	.	2%	.	.	.	.
SMILES	Cycloheximide cs	Sm TGR block	NS1 function inh	Pf growth 96h	Shiga inhibitor	Pf growth 48h
O=C(CN1C(=O)COc2ccc(S(=O)(=O)N3CCCC3)cc21)NCCc1ccc(Cl)cc1	.	6%	.	.	.	.
S=c1[nH]nc(C2CCCCC2)n1/N=C/c1cccs1	-2	10%	0%	11%	-18	46%
CCCN1Cc2cccc(C(=O)Nc3ccc(C)cc3)c2C1=O	-2	-17%	-2%	70%	12	.
Cc1ccc(Nc2ncc3c(n2)CC(C)(C)CC3=O)cc1	34*	12%	-5%	2%	118*	105%
COc1ccc(NC2CCCN(C(=O)c3ccc(C)c(N4CCNC4=O)c3)C2)cc1 (configuration not stated)	-2	0%	6%	16%	-29	-19%
CCC1CCc2c([nH]c3ccccc3c2=O)O1 (configuration not stated)	-2	-4%	-21%	2.3µM*	12	?
CCOc1ccc(C(C(=O)NCC2CCCO2)N(C(=O)c2snc(C(N)=O)c2N)c2ccc(F)cc2)cc1 (configuration not stated)	-2	2%	10%	21%	-6	?
Cc1ccc(C(=O)Nc2cnc3sc(C)nn3c2=O)cc1	37*	1%	-4%	6%	58*	93%
COC(=O)C(C)NC(=S)N1CCN(c2c(F)cc3c(=O)c(C(=O)O)cn(C4CC4)c3c2OC)CC1C (configuration not stated)	1	5%	7%	-14%	-16	?
COc1ccc(-c2cc(CC3(C(=O)O)CCN(C(=O)OC(C)(C)C)CC3)on2)c(OC)c1	2	-8%	1%	-28%	-11	-15%
c1ccc(OCc2nc3ccccc3[nH]2)cc1	49*	-1%	-31%	25%	75*	114%
COc1cc2nncc(SCc3ccc(Cl)c(Cl)c3)c2cc1OC	.	.	-8%	.	.	.
Cc1ccc(S(=O)(=O)c2cnc(SCC(=O)Nc3ccc4c(c3)OCCO4)[nH]c2=O)cc1	.	5%	.	.	.	.
Cc1cccc(-n2ncc3c(N4CC(C)CC(C)C4)ncnc32)c1 (configuration not stated)	39*	0%	-3%	-91%	80*	.
O=C(c1ccco1)N1CCCC(N2CCN(c3cccc(C(F)(F)F)c3)CC2)C1 (configuration not stated)	-1	-19%	-11%	15%	-2	10µM*
COc1ccc(/C=C/C(=O)c2c(O)c(OC)c3occc3c2OC)cc1	15*	-7%	0%	22%	20	?
